FBW7 activator = human FBW7 E3 ligase activation, primary screen; 650,000 compounds, 0.13% hits; AlphaScreen FBW7–phospho-cyclin E peptide binding, activator screen; AID 1259310; normalized activity (activation), % at 26.1 µM; Q969H0; in the data active means normalized activity above about 1.9%;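 further: purified mutant Fbw7 with reduced substrate affinity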
Target sequence (Q969H0 whole entry, looked up): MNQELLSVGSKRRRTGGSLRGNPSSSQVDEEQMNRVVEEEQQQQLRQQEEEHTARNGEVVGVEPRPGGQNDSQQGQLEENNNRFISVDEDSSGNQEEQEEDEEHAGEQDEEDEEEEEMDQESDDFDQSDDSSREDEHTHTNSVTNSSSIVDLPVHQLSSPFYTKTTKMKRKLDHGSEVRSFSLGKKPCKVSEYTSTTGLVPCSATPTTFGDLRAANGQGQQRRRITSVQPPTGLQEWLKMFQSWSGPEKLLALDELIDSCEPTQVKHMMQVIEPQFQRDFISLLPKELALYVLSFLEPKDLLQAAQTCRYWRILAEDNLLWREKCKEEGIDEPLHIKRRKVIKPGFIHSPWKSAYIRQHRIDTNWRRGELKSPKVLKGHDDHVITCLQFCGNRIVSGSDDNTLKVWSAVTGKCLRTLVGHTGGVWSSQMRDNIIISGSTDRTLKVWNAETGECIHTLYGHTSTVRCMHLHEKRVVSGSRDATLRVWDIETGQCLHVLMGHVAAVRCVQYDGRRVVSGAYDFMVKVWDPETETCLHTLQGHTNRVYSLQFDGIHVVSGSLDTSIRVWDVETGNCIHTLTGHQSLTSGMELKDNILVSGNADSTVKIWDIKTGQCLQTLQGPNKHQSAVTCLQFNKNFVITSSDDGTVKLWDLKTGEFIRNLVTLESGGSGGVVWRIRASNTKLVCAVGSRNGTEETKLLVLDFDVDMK
TEAD-YAP block = TEAD-YAP interaction inhibition. AID 1259422. 640,000 compounds, 1.4% hits. inhibition, % at 9.12 µM. HEK-TIYL cells, TEAD-Gal4/YAP UAS-luciferase luminescence; in the data active means inhibition above about 32%;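 further: 0% = median of test compound wells and 100% = reference inhibitor wells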
GPR151 ag = activators of human GPR151 | Q8TDV0 | PathHunter beta-arrestin GPR151 cells, luminescence | activation, % at 11.2 µM | 650,000 compounds, 1% hits | AID 1508602; in the data active means activation above about 4.9%;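 further: 0% = median of compound wells and 100% = cells with positive control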
MITF primary = blocks human microphthalmia-associated transcription factor | AlphaScreen MITF homodimerization, bead proximity signal | O75030 | inhibition, % at 2.6 µM | 650,000 compounds, 0.91% hits | AID 1259374; in the data active means inhibition above about 50%;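 further: 0% = vehicle wells with protein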
MITF inh conf = confirmation of human MITF inhibitors. AID 1259372. inhibition, % at 2.6 µM. shares compounds with MITF primary. 4,700 compounds, 16% hits. AlphaScreen MITF homodimerization, biotin/His-MITF beads;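 active means inhibition above a cutoff derived from the DMSO control wells, cut at about 28% in these data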;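 further: 0% = MITF dimer wells with DMSO only; inhibitors lower the bead chemiluminescence by keeping MITF from dimerizing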
AS interf DR = optically interferes with AlphaScreen signal in dose response. shares compounds with MITF primary. AlphaScreen optical interference counterscreen, cell-free. IC50, µM. 480 compounds, 6% hits. AID 1259373; call rule not given here
AlphaScreen intf2 = AlphaScreen optical interference, counter-screen. shares compounds with MITF primary. LysRS AlphaScreen counterscreen, signal interference, triplicate. inhibition, % at 2.6 µM. 4,700 compounds, 7.6% hits;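 active means inhibition above a cutoff derived from the DMSO control wells, cut at about 30% in these data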
Starred values were filed as active, the others as inactive; ! = not active in a repeat. An excerpt weighted towards active compounds, which were near 3.5% of everything screened.

Screening COc1ccc(CN2CCN(Cc3ccc4c(c3)OCO4)CC2)c(OC)c1OC returned FBW7 activator 0, TEAD-YAP block 6, GPR151 ag 1, MITF primary 79*, MITF inh conf 10 and AlphaScreen intf2 15.
Screening COc1ccc(C2C(C(=O)OC3CCCC3)=C(C)NC3=C2C(=O)CC(C)(C)C3)cc1Br (stereo unspecified) returned FBW7 activator 0, TEAD-YAP block -12, GPR151 ag 1 and MITF primary 16.
For c1ccc2c(c1)nc(NCc1ccncc1)c1nc3ccccc3n12 the results were FBW7 activator 0, TEAD-YAP block 3, GPR151 ag 1 and MITF primary 0.
COc1ccc(C(=O)Nc2ncc(Cc3cc(Cl)ccc3Cl)s2)cc1OC was read as FBW7 activator 1, TEAD-YAP block -3, GPR151 ag -1, MITF primary 68*, MITF inh conf -6 and AlphaScreen intf2 1.
For CC(=O)C1=C(C)N(c2ccc(C)cc2)C(=O)C1(NC(=O)CN1CCCC1=O)C(F)(F)F (stereo unspecified) the results were FBW7 activator 0, TEAD-YAP block 8, GPR151 ag 1 and MITF primary 12.
For COC(=O)c1ccc(C(=O)OC)c(NC(=O)CSc2nnc(-c3ccco3)o2)c1 the results were FBW7 activator 0, TEAD-YAP block -4, GPR151 ag 3 and MITF primary -6.
Nc1cc(Oc2ccc(O)c(N)c2)ccc1O was read as FBW7 activator -1, TEAD-YAP block 0, GPR151 ag 3, MITF primary 111*, MITF inh conf 117* and AlphaScreen intf2 78*.
`Cn1cccc/c1=N/c1cccc[n+]1C` gave FBW7 activator 0, TEAD-YAP block 6, GPR151 ag 2 and MITF primary -2.
NS(=O)(=O)c1ccc(C(=O)OCc2ccccc2Br)cc1 was read as FBW7 activator 0, TEAD-YAP block 1, GPR151 ag -1 and MITF primary 5.
CN1CCN(CCOCCOc2ccccc2[N+](=O)[O-])CC1 was read as FBW7 activator 0, TEAD-YAP block 3, GPR151 ag 0, MITF primary 78*, MITF inh conf 7 and AlphaScreen intf2 22.
For COc1ccc(C(=O)N2CCN(Cc3ccccc3[N+](=O)[O-])CC2)cc1 the results were FBW7 activator 0, TEAD-YAP block 7, GPR151 ag -1, MITF primary 54*, MITF inh conf -3 and AlphaScreen intf2 -7.
For Cc1ncc(CO)c(/C=N/N=C/c2cccc(Cl)c2Cl)c1O the results were FBW7 activator 1, TEAD-YAP block 8, GPR151 ag -1, MITF primary 53*, MITF inh conf -4 and AlphaScreen intf2 -4.
For CCOC(=O)c1cnn(-c2ccccc2Cl)c1CNCCNC(C)=O the results were FBW7 activator 0, TEAD-YAP block 1, GPR151 ag -1, MITF primary 83*, MITF inh conf 1 and AlphaScreen intf2 -3.
Cc1nc(N2CCN(Cc3ccc4c(c3)OCO4)CC2)c2c(C)c(C)sc2n1 was read as FBW7 activator 0, TEAD-YAP block 15, GPR151 ag 3, MITF primary 74*, MITF inh conf 7 and AlphaScreen intf2 7.
For CCOC(CNC(=O)C1CCCN(C(=O)c2cn(C)nc2OC)C1)OCC (stereo unspecified) the results were FBW7 activator 0, TEAD-YAP block 4, GPR151 ag -1 and MITF primary -4.
For Cc1c(NC(=O)c2ccc(CSc3ccccc3)cc2)c(=O)n(-c2ccccc2)n1C the results were FBW7 activator 0, TEAD-YAP block -12, GPR151 ag -1 and MITF primary 23.
For NC(C(=O)N1CCN(c2ccc3[nH]ncc3c2)CC1)c1ccc(Br)cc1 (stereo unspecified) the results were FBW7 activator 0, TEAD-YAP block -7, GPR151 ag 0 and MITF primary 15.
